The text below walks through data of PubChem BioAssay.

Assay [1] can be described thus: StAR promoter reporter inhibitors, counter-screen for LRH-1 inverse agonist project, cell-based, luminescence, high throughput (AID 651611; in the data active = inhibition above about 28%). To be noted: StAR promoter luciferase reporter counterscreen, at 3.6 µM, hits give high values. For orientation: Counterscreens check selectivity or assay interference.
Assay [2] deals with Nuclear receptor subfamily 5 group A member 2 (Homo sapiens) (UniProt O00482). Kind of assay: NR5A2 activity suppression in reporter cells – cell-based, luminescence, confirmation (AID 651613; in the data active = inhibition above about 42%;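 also: HEK293T cells co-transfected with LRH-1 and StAR promoter luciferase reporter; 0% = vehicle wells and 100% = parental cells lacking receptor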). To be noted: cell-based LRH-1 luciferase reporter, inverse agonism; at 3.6 µM; hits give high values. A general note: A reporter such as luciferase makes a cellular process visible.
Assay [3] addresses Steroidogenic factor 1 (Homo sapiens) (UniProt Q13285). In words: inverse agonism at SF1 nuclear receptor – cell-based, luminescence, high throughput, counter-screen for LRH-1 inverse agonist project (AID 651614).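 Also: cells cotransfected with StAR promoter reporter and SF1 expression vector; 0% = vehicle on cells with receptor and 100% = vehicle on cells lacking receptor.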 Conditions: cell-based SF1 luciferase reporter, at 3.6 µM, hits give high values.
The nature of assay [4]: compounds suppressing VP16-driven luciferase signal – cell-based, luminescence, high throughput, counter-screen for LRH-1 inverse agonist project (AID 651615; in the data active = inhibition above about 33%). Conditions: Gal4-VP16 luciferase reporter cells, at 3.6 µM, hits give high values.

SMILES strings stand for the structures. Unmarked numbers belong to inactive results. Calls of active or inactive are those of the source. Rule as the data show it, unless noted: active = inhibition above about 44%; inactive = the rest.

Sequence of Steroidogenic factor 1 (Homo sapiens) (Q13285 whole entry, looked up, the tested form may be a part): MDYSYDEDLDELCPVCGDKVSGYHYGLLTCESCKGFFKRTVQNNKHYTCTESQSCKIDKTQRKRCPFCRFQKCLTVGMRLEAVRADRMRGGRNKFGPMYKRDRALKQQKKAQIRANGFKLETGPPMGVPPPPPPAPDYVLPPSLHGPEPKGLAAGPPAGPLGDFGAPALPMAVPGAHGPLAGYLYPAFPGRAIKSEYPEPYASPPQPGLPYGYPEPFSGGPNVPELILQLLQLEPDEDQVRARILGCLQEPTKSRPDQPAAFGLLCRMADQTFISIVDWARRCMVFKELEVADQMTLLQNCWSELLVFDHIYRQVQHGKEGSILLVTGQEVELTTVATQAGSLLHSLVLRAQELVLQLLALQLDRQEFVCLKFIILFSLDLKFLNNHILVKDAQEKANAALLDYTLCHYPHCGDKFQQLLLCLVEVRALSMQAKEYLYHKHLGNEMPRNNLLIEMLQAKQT
Sequence of Nuclear receptor subfamily 5 group A member 2 (Homo sapiens) (O00482 whole entry, looked up): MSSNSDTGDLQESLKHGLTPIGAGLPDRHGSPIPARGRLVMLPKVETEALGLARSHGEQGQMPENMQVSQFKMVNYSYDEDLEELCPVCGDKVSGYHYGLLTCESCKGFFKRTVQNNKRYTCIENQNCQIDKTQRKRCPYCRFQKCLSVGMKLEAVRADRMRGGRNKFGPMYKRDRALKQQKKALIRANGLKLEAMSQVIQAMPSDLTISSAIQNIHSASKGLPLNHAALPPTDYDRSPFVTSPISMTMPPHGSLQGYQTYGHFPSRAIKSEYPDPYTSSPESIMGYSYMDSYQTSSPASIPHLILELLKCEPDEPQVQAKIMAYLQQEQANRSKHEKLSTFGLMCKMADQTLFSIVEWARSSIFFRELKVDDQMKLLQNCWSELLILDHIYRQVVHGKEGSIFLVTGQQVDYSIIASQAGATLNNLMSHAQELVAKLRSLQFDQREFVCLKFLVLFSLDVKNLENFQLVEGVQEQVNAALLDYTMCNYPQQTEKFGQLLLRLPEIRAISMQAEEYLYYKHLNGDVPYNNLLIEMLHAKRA

For `Cc1ccc2nsnc2c1NC(=O)c1ccc([N+](=O)[O-])o1`, the inhibition was 14.4% in assay [1], 57.8% (active) in assay [2], 55.7% (active) in assay [3] and -22.5% in assay [4].
For `Cc1ccc(CNC(=O)CN2C(=O)NC3(CCCC3)C2=O)cc1`, the inhibition in assay [1] was 5.83%; in assay [2] it was 33.5%; in assay [3] it was 43.7% (active); in assay [4] it was 0.14%.
Regarding `O=C(CSc1ccccn1)Nc1nonc1[N+](=O)[O-]`, the inhibition in assay [1] is 10.8%; in assay [2], 16.9%; in assay [3] it was 26.5%; in assay [4], -15.1%.
As for `Cc1ccc(/C=C/S(=O)(=O)NCC(=O)OCC(=O)Nc2c(F)cccc2F)cc1`, the inhibition in assay [1] is 26.3%; in assay [2], 52% (active); in assay [3], 55.4% (active); in assay [4] it was -18.4%.
For `N#Cc1c(N)c(C#N)c(-c2ccc(O)cc2)c2c1CCCC2`, the inhibition in assay [1] was 6.6%; in assay [2], 57.8% (active); in assay [3], 53.8% (active); in assay [4], 9.21%.
Turning to `CC(=O)NC12CC3CC(C1)CC(C(=O)Nc1nc4ccc(S(C)(=O)=O)cc4s1)(C3)C2`, the inhibition was 11.2% in assay [1], 50.8% (active) in assay [2], 45.2% (active) in assay [3] and -1.09% in assay [4].
Take `CC(=O)Nc1cc(-c2ccc(F)cc2)cn2c(-c3ccc(S(C)(=O)=O)cc3)cnc12`: the inhibition is 12.6% in assay [1], 51.4% (active) in assay [2], 48.7% (active) in assay [3] and -16.1% in assay [4].
`C=CCn1c(CCNC(=O)c2cccs2)nnc1SCC(=O)Nc1cccc(Cl)c1C`: the inhibition in assay [1] is 8.38%; in assay [2], 57.9% (active); in assay [3] it was 53.4% (active); in assay [4], 2.77%.
For `CC[C@@H](C(=O)[C@@H](C)[C@@H](O)[C@H](C)[C@@H]1O[C@@H]([C@@H](CC)C(=O)O)CC[C@@H]1C)[C@H]1O[C@]2(C=C[C@@H](O)[C@]3(CC[C@@](C)([C@H]4CC[C@](O)(CC)[C@H](C)O4)O3)O2)[C@H](C)C[C@@H]1C`, in that order: 87% (active), 103% (active), 92.7% (active) and 92.3% (active).
The matching figures for `COc1ccc(NS(=O)(=O)c2ccc(OCC(=O)N3CCOCC3)cc2)cc1Cl`: -8.5%, 35.7%, 34.3% and 6.15%.
The matching figures for `CCC(NC(=O)c1cc(COc2cc(C)c(Cl)c(C)c2)on1)c1ccncc1` (stereo not drawn): 0.99%, 52.5% (active), 50.9% (active) and 8.52%.
Turning to `Cc1ccn2c(=O)nc(SCC(=O)Nc3ccc4c(c3)OCCO4)nc2c1`, the inhibition in assay [1] is -9.07%; in assay [2], 49.3% (active); in assay [3], 51% (active); in assay [4], -15.9%.
For `CC(=O)Nc1ccc(NC(=O)CSc2nnnn2C2CCCCC2)cc1`, in that order: 17%, 57.9% (active), 44.5% (active) and -1.05%.
For `CCN1C(=O)c2cccc3c(NC(=O)c4ccc(S(=O)(=O)N(C)C)cc4)ccc1c23`, the inhibition in assay [1] was 39% (active); in assay [2] it was 47.9% (active); in assay [3] it was 46.2% (active); in assay [4], -41.4%.
Regarding `O=C(Cn1ccc(=O)[nH]c1=O)c1ccc([N+](=O)[O-])o1`, the inhibition was 13.1% in assay [1], 14.3% in assay [2], 14.9% in assay [3] and -16.8% in assay [4].
Consider `O=c1[nH]c2cc3ccccc3cc2nc1-c1nnnn1C1CCCC1`, for which the inhibition in assay [1] was 33.8% (active); in assay [2] it was 33.4%; in assay [3] it was 44.6% (active); in assay [4], 8.72%.
Turning to `C#Cc1cc(N2CCN(C(=O)c3ccoc3)CC2)n2nc(-c3cccc(Cl)c3)cc2n1`, the inhibition in assay [1] was 49% (active); in assay [2], 55.6% (active); in assay [3], 62.4% (active); in assay [4] it was 23.7%.
`Cc1nc(C)c(-c2csc(Nc3cccnc3)n2)s1`: the inhibition in assay [1] was -12.1%; in assay [2], 41.5% (active); in assay [3] it was 35.4%; in assay [4] it was -47.9%.
The matching figures for `COc1cc(CSc2nnnn2-c2ccc(C)cc2)cc(OC)c1OC`: 24.4%, 53.3% (active), 61.1% (active) and 44.8% (active).
Take `CCCCCCCCN1C(=O)[C@H](CC(=O)NCC23CC4CC(CC(C4)C2)C3)C[C@@]2(C(=O)OCC)CCCC=C12`: the inhibition in assay [1] is 22.3%; in assay [2], 24.8%; in assay [3], 17.4%; in assay [4], 14.6%.
In the case of `COc1ccccc1-c1cc(NC=O)c2ncc(-c3ccc(S(C)(=O)=O)cc3)n2c1`, the inhibition is 31.8% (active) in assay [1], 42.8% (active) in assay [2], 46.9% (active) in assay [3] and -33.2% in assay [4].
Turning to `Cc1ccc(Cl)cc1N1CCN(C(=O)C(C)n2ncn3cccc3c2=O)CC1` (stereo not drawn), the inhibition in assay [1] was 7.03%; in assay [2], 35.4%; in assay [3] it was 41.2%; in assay [4], 2.84%.
As for `Cc1onc(NC(=O)c2ccc([N+](=O)[O-])o2)c1Br`, the inhibition in assay [1] was 4.26%; in assay [2], 64.9% (active); in assay [3], 58.4% (active); in assay [4], -9.49%.
On to `O=C(C(Cl)c1ccccc1)N1CCOCC1` (stereo not drawn), for which the inhibition in assay [1] was 5.9%; in assay [2], 56.5% (active); in assay [3], 54.5% (active); in assay [4], -10.2%.
For `Cc1ccc(Cl)cc1NC(=O)COC(=O)CC(C)(C)C`, the inhibition in assay [1] was 28.3% (active); in assay [2], 62.4% (active); in assay [3] it was 60.2% (active); in assay [4], -10.5%.
With `Cc1cc(=O)oc2cc(O)cc(OCc3ccccc3)c12`, the inhibition in assay [1] was 26%; in assay [2], 51.7% (active); in assay [3] it was 45.2% (active); in assay [4], -8.41%.
The matching figures for `COc1ccc2nc(N3CCN(C(=O)c4ccc([N+](=O)[O-])o4)CC3)sc2c1`: 0.52%, 64.3% (active), 61.8% (active) and -44.3%.
Turning to `Clc1ccc2c(c1)-c1ccccc1C1=NCCN12`, the inhibition was 51.8% (active) in assay [1], 90.7% (active) in assay [2], 70.4% (active) in assay [3] and 64.1% (active) in assay [4].
With `Cc1ccc(CC(=O)Nc2ccncc2)cc1`, the inhibition in assay [1] is 7.72%; in assay [2], 64.3% (active); in assay [3], 64.9% (active); in assay [4], 40.5% (active).
On to `Cc1ccccc1Nc1nc(Cl)c(C=O)s1`, for which the inhibition in assay [1] is 2.17%; in assay [2], 50.5% (active); in assay [3], 41.7%; in assay [4], -5.11%.
On to `COC(=O)CNC(=O)c1nn(-c2cccc(OC)c2)c(=O)c2ccccc12`, for which the inhibition in assay [1] is 25%; in assay [2], 35.9%; in assay [3] it was 37.3%; in assay [4], -0.96%.
On to `O=C(Nc1ccc(F)cc1)c1oc2ccccc2c1NC(=O)C1CC1`, for which the inhibition is 24.4% in assay [1], 50.9% (active) in assay [2], 62.2% (active) in assay [3] and 3.97% in assay [4].
Regarding `S=C1Cc2ccccc2N1`, the inhibition is 56% (active) in assay [1], 85.9% (active) in assay [2], 79.5% (active) in assay [3] and 53.3% (active) in assay [4].
For `C/C(=N\NC(N)=S)c1ccc(-n2ccnc2)cc1`, in that order: 10.1%, 60.5% (active), 53.4% (active) and -13.1%.
In the case of `CC(=O)Nc1cc(-c2cccc(N)c2)cn2c(-c3ccc(C(C)=O)cc3)cnc12`, the inhibition in assay [1] was 19.6%; in assay [2], 33.4%; in assay [3], 36.5%; in assay [4], -13.4%.
As for `COc1ccc(CCNC(=O)COC(=O)Cc2ccccc2[N+](=O)[O-])cc1`, the inhibition is 8.86% in assay [1], 65.5% (active) in assay [2], 61.4% (active) in assay [3] and -6.51% in assay [4].
For `CC(=O)Nc1ccc(NC(=O)CSc2nnc(COc3ccccc3C)n2CC2CCCO2)cc1` (stereo not drawn), in that order: 16.5%, 64.6% (active), 57.3% (active) and -5.23%.
On to `Cn1c(SCC(=O)Nc2ccc3nc(SCC(=O)NC4CC4)sc3c2)nnc1-c1ccccc1`, for which the inhibition in assay [1] was 12.3%; in assay [2] it was 59.7% (active); in assay [3] it was 61.5% (active); in assay [4], 2.96%.
As for `O=[N+]([O-])c1ccc(N2CCN(Cc3ccccc3)CC2)c2c1no[n+]2[O-]`, the inhibition in assay [1] was 63.5% (active); in assay [2], 57.3% (active); in assay [3], 63.1% (active); in assay [4], 25.3%.
`Cc1c(NC(=S)NC(=O)c2ccc(Cl)cc2)c(=O)n(-c2ccccc2)n1C`: the inhibition in assay [1] is 11.3%; in assay [2], 51.5% (active); in assay [3], 33.4%; in assay [4] it was -1.07%.
Turning to `CCOc1ccc(CCNC(=O)COC(=O)Cc2c[nH]c3ccccc23)cc1OCC`, the inhibition in assay [1] was 9.43%; in assay [2] it was 56.5% (active); in assay [3], 56.3% (active); in assay [4] it was -0.69%.
Take `O=C(CN(Cc1ccccc1)C(=O)CCl)c1cccc(Br)c1`: the inhibition in assay [1] was 19%; in assay [2], 55.7% (active); in assay [3], 51.8% (active); in assay [4], -1.2%.
As to `COc1ccc(NS(=O)(=O)c2cccc(NC(=O)c3ccc(Cl)nc3)c2)cc1`, the inhibition was 37.9% (active) in assay [1], 63.3% (active) in assay [2], 66% (active) in assay [3] and 55.4% (active) in assay [4].
For `Cc1cc(O)c(/C=N/Nc2cccc(Cl)c2)c(=O)o1`, in that order: -0.11%, 44.5% (active), 24.6% and 56% (active).
For the molecule `CN1c2ccccc2C(C)(C)C12C=Nc1c(cc(N3CCOCC3)c3ccccc13)O2` (stereo not drawn), the inhibition in assay [1] is 9%; in assay [2], 19.1%; in assay [3], 21.1%; in assay [4] it was 4.98%.
On to `COc1ccc(NC(=S)NCCc2ccc(F)cc2)c(OC)c1`, for which the inhibition was 7.84% in assay [1], 10.5% in assay [2], 18.5% in assay [3] and -8.33% in assay [4].
Take `Cc1ccc(-c2nc3ncccc3o2)cc1NC(=O)c1ccc([N+](=O)[O-])o1`: the inhibition was 24.2% in assay [1], 57.8% (active) in assay [2], 69.4% (active) in assay [3] and -15.3% in assay [4].
Take `O=c1c2ccc(Cl)cc2nc(-c2cccc(C(F)(F)F)c2)n1O`: the inhibition in assay [1] was 26.8%; in assay [2], 42.6% (active); in assay [3] it was 35.4%; in assay [4], 46.2% (active).
On to `CCOc1ccc(S(=O)(=O)Nc2nc3ccccc3nc2N2CCN(C)CC2)cc1`, for which the inhibition in assay [1] is -10.8%; in assay [2], 27.2%; in assay [3] it was 24.1%; in assay [4], -4.2%.
For the molecule `COc1ccc(C2=CC(=O)CC(C)(C)C2)cc1OC`, the inhibition is -7.16% in assay [1], 59.1% (active) in assay [2], 51.9% (active) in assay [3] and 11.7% in assay [4].
With `O=C1/C(=C/c2ccccc2)CN(C(=O)CCN2CCOCC2)C/C1=C\c1ccccc1`, the inhibition in assay [1] is 21.9%; in assay [2] it was 44.3% (active); in assay [3], 56.7% (active); in assay [4] it was 55.2% (active).
`COc1ccc(NC(=O)c2cc(-c3cc(F)ccc3OC)n[nH]2)cc1OC`: the inhibition in assay [1] is 28.8% (active); in assay [2], 43.6% (active); in assay [3], 49.4% (active); in assay [4], 52% (active).

A word on the inhibition: it is the relative decrease from the control value, in per cent.
